Screens: PubChem, National Center for Advancing Translational Sciences (NCATS)
Rows were chosen to be rich in hits. Some 2.4% of all compounds tested hit in one or more screens of this group.
TRHR agonist – agonists of human TRH receptor; P34981; 360,000 tested, 0.18% active; TRHR cells, calcium flux fluo-8, FDSS agonist mode; activation, % at 2 µM; in the data active = activation above about 30%; note: 0% is about no effect
Target sequence (P34981 whole entry, looked up): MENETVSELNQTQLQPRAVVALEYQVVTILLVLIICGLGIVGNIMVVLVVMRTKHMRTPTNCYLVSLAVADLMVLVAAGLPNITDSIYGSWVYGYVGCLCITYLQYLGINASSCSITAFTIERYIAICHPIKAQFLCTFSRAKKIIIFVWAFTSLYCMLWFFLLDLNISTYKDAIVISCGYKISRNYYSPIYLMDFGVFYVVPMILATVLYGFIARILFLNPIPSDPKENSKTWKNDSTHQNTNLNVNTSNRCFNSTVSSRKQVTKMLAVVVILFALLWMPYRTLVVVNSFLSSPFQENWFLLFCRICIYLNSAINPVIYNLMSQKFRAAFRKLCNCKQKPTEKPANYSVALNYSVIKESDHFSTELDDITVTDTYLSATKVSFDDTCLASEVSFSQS
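TRHR-expressing cells, plated overnight in medium with 10% serum, were loaded with fluo-8 calcium dye at room temperature. After a 10 s baseline, library compound was pin-added and calcium release was recorded kinetically (ex 480/em 530) as agonist response.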
GLP1R inv ag – acts as inverse agonist at human GLP-1 receptor | P43220 | HEK293 GLP-1R CRE-luciferase, luminescence, 24 h; GLP-1R form is constitutively active | Potency, µM (titrated, usually from 38.3 µM), without a hit: at the top dose activity change, negative = inhibition, actives largely listed as inhibitors | 410,000 tested, 1.6% active | AID 624417; note: potency is the fitted concentration of half-maximal effect; % is set by controls: 0 for no effect and ±100 for the full control effect; nearly all actives have a fitted effect of over 55% in size
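Readout was luciferase luminescence, measured 12 min after detection reagent at room temperature. Beforehand, GLP-1R reporter HEK293 cells had sat 12 h, then received compounds for 24 hr at 37 deg C.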
HEK293 tox – cytotoxicity in counter-screen for GLP-1R inverse agonists; Potency, µM (highest dose often 38.3 µM), inactives show at the highest dose activity change, negative = inhibition, most hits filed as inhibitors; HEK293 cAMP-luciferase reporter cells, luminescence, 24 h; 410,000 tested, 0.13% active;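 note: loss of luciferase light is scored as toxicity; potency is the fitted concentration of half-maximal effect; % is set by controls: 0 for no effect and ±100 for the full control effect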
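Cells in DMEM/10% Nu serum/1% pen-strep, 1536-well format. Pre-incubated 12 h, dosed with 23 nL compound, incubated a further 24 h. Luciferase detection, 12 min at room temp, luminescence.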
GLP1R ag – agonists of human GLP-1 receptor; Potency, µM (series often up to 45.6 µM), for inactives: at the top dose activation, actives largely listed as activators; 380,000 tested, 0.007% active; HEK293 GLP-1R CRE-luciferase, luminescence, 4-6 h; cells express a hypersensitive GLP-1R form; P43220; note: potency is the fitted concentration of half-maximal effect; % of control where 0% means no effect
PTHR1 agonist – PTHR1 (human) receptor agonism; HEK293 GP2 PTHR1 cells, GloSensor cAMP luminescence, 1 h; Potency, µM (highest dose often 115 µM), for the others: at the highest dose activation, actives largely listed as activators; 410,000 tested, 0.075% active; Q03431; AID 743266; note: potency is the fitted concentration of half-maximal effect; nearly all actives have a fitted effect of over 55% in size
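HEK-293-derived GP2 cells expressing PTHR1 and a GloSensor cAMP reporter, 3,000/well, plated overnight, given luciferin plus IBMX (each 0.5 mM as added) for 1 h at 37 °C, then compound for 1 h at 37 °C. Luminescence was read after 15 min at room temperature.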
TRHR PAM – allosterically enhances the human TRH receptor | P34981 | TRHR cells, fluo-8 calcium fluorescence, EC20 TRH enhancement | enhancement, % at 2 µM | 360,000 tested, 0.66% active | AID 493056; in the data active = enhancement above about 30%; note: 0% is about no effect
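TRHR-expressing cells loaded with fluo-8 calcium dye were read kinetically (ex 480/em 530) during compound addition, then stimulated with an EC20 of TRH (10 nM final). Enhancement of the Gq-mediated intracellular calcium response was scored.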
* hit, by the source's call; i = inactive; u = inconclusive; x = no result given; [ ] = dose if it differs, or a comment. Unless noted, calls come from the whole dose curve; as a rule, active = well fitted curve in the direction sought with a large enough effect; inconclusive = small, poorly fitted or top-dose-only effect, or another doubt; inactive = no such curve, though single readings can be large; an effect the other way counts as inactive or inconclusive.

SMILES	TRHR agonist	GLP1R inv ag	HEK293 tox	GLP1R ag	PTHR1 agonist	TRHR PAM
O=C(Nc1ccc2ccccc2c1)c1onc2c1CCCC2	0.1	8.91µM*	-4.5%	-0.7%	-36.9%[57.5 µM]	-4.9
CCc1ccccc1OCc1nc2ccc(S(=O)(=O)N3CCOCC3)cc2[nH]1	-0.6	-8.4%	-5.1%	-1.5%	i	32.6*
Cc1cccc(C)c1OCC(=O)OC/C(O)=C(\C#N)c1nc2ccccc2[nH]1	1.2	u	u	-29.4%	-22.7%	5.5
O=C(c1ccc(Br)cc1)C(CN1CCOCC1)c1ccccc1 (stereo not given)	1.3	u	u	-5.8%	-45.6%	-3.8
COCCN1CCC(CNCc2cn(-c3cc(C)ccc3C)nc2-c2ccccc2)C1 (stereo not given)	1.5	2.82µM*	u	-0.7%	-19.2%	1.6
CCOC(=O)CC1(NC(=O)c2cc(COc3ccc(F)c(F)c3)on2)CCCCC1	1.9	10µM*	6.0%	16.5%	-34.8%	0.9
COc1ccc(C2=C(CN(C)C)C(c3ccccc3)c3ccccc3O2)cc1 (stereo not given)	-0.5	u	u	-6.2%	-16.6%[57.5 µM]	14.0
C=CCNC(=O)c1c(CSc2ccccc2)noc1C(=O)NCc1ccccc1	1.7	-5.2%	3.9%	-1.1%	i	-3.8
Cc1ccc(C(=O)N/C(=C\c2cccs2)C(=O)NC2CCCCC2)cc1	0.8	-28.2%	-3.8%	4.8%	-19.6%	39.9*
N#Cc1cccc(NC(=O)c2cc(C3CCCCN3C(=O)c3ccccc3)on2)c1 (stereo not given)	x	u	-0.9%	5.1%	-6.1%	x
O=C(CSc1nc2c([nH]c3ccccc32)c(=O)n1-c1ccccc1F)Nc1cccc(C(F)(F)F)c1	0.4	11.2µM*	-22.3%	3.0%	-14.2%	17.8
Cc1cccc(NC(=O)CSc2nnc(-c3cc(C)n(-c4ccccc4)c3C)o2)c1C	-0.4	u	-7.0%	1.8%	-7.5%[57.5 µM]	-1.1
OC(COc1cccc2ccccc12)CN1CCN(c2ccccc2Cl)CC1 (stereo not given)	0.7	u	u	26.1%	-19.3%	5.7
O=C(Nc1nnc(-c2ccc(Cl)cc2)o1)Nc1ccccc1F	-0.6	31.4%	-14.4%	1.7%	i	1.0
CC(C)(C)NCC(=Cc1ccccc1)C(=O)c1ccccc1	x	u	5.01µM*	-28.3%	-39.1%	x
O=c1cc(O)c(-c2ccc(Cl)c(Cl)c2)c(Cl)[nH]1	0.6	38.0%	-0.4%	5.2%	-20.4%	35.0*
CCc1ccc2oc(-c3cccc(NC(=O)COc4ccccc4Cl)c3)nc2c1	1.0	20.0%	11.6%	x	-43.2%	43.3*
CC1CCCN(C(=O)C(=O)c2cn(CC(=O)N3CCCCCC3)c3ccccc23)C1 (stereo not given)	0.1	-0.5%	-5.1%	-4.6%	i	1.5
CC1CN(C(=O)c2ccccc2Oc2ccccc2)CC(C)O1 (stereo not given)	-0.3	-3.3%	-6.3%	-0.4%	4.6%	-2.4
CCCCC1C(=O)NN(c2ccccc2)C1=O (stereo not given)	x	1.78µM*	-15.1%	4.6%	i	x
Cn1c(=O)n(C)c2cc([N+](=O)[O-])c(N3CCN(S(=O)(=O)c4ccc(C(C)(C)C)cc4)CC3)cc21	0.0	8.7%	12.8%	-0.8%	-12.8%[57.5 µM]	4.2
CC(C)(C)NCC(O)COc1ccccc1C(=O)CCc1ccccc1 (stereo not given)	0.8	11.2µM*	u	-2.6%	i	17.2
Clc1ccc(Cn2c(/C=C/c3ccco3)nc3ccccc32)cc1	0.0	u	-19.2%	4.5%	i	-2.7
COCC(=O)N[C@H]1CC[C@@H](CC(=O)NCc2ccccc2OC)O[C@@H]1CO	x	22.5%	-5.9%	x	-12.5%	x
CC1=CC(C)(C)NC(=S)N1c1ccc(C)cc1	-0.4	u	u	-3.7%	-2.8%[57.5 µM]	-1.6
Cc1cc2ncc(-c3cccs3)nc2cc1C	0.3	-4.4%	19.8%	0.7%	-92.3%	31.0*
